This is an account of results in PubChem BioAssay (NCI).

Among the test systems are DU-145 prostate; K-562 leukemia; MALME-3M melanoma; MDA-MB-231 breast; RXF 393 renal; SF-268 CNS; SF-295 CNS; SF-539 CNS; UACC-257 melanoma; M14 melanoma.
Test in all cases: NCI-60 one-dose screen, 48 h (100 = growth as untreated, 0 = no growth, -100 = all killed)
What all share (conditions): 10 µM unless noted

Each structure is given as a SMILES string. About 83,000 compounds went through this panel and 20% of them were active in at least one assay; those are over-represented in the sample as a whole.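 Each cell line was grown in a 96-well plate and treated with one concentration of compound for 48 hours. Values below 10 were considered active.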 A number with no mark means an inactive call. Calls of active or inactive are those of the source.

On to `CCOC(=O)c1c(C)c2c(n1C)CSc1cc(C(=O)c3ccccc3)c(=O)[nH]c1-2`, for which the growth in the assay with DU-145 prostate was 100% [100 µM]; in the assay with K-562 leukemia, 102% [100 µM]; with MALME-3M melanoma, 90.8% [100 µM]; in the assay on MDA-MB-231 breast, 87.1% [100 µM]; with RXF 393 renal it was 134% [100 µM]; with SF-268 CNS, 90.8% [100 µM]. The growth in the assay with SF-295 CNS was 103% [100 µM]; with SF-539 CNS it was 94.7% [100 µM]; with UACC-257 melanoma, 120% [100 µM]; in the assay on M14 melanoma it was 108% [100 µM].
As for `CC1(C)c2[nH]c3ccccc3c2C[C@]2(C)[C@H]3CC=C4[C@@H]5C[C@@](C)(C(N)=O)CC[C@]5(C)CC[C@@]4(C)[C@]3(C)CC[C@@H]12`, the growth in the assay with DU-145 prostate was 74%; in the assay on K-562 leukemia, 29.9%; with MALME-3M melanoma, 68%; in the assay with MDA-MB-231 breast, 65.8%; in the assay on RXF 393 renal, 77.4%; in the assay on SF-268 CNS, 73.2%. The growth in the assay on SF-295 CNS is 53.6%; in the assay on SF-539 CNS it was 80.9%; in the assay on UACC-257 melanoma, 52.5%; in the assay with M14 melanoma, 54.6%.
Consider `COc1cccc([C@H]2c3[nH]c4ccccc4c3C[C@H]3C(=O)N(CCCCCCC(=O)NO)CC(=O)N23)c1`, for which the growth with DU-145 prostate was 76.9%; in the assay on K-562 leukemia it was 27%; with MALME-3M melanoma, 24.3%; in the assay on MDA-MB-231 breast, 68.7%; in the assay on RXF 393 renal, 75%; with SF-268 CNS, 88.4%. Moreover, the growth in the assay with SF-295 CNS is 87.5%; in the assay on SF-539 CNS, 60.6%; in the assay with UACC-257 melanoma it was 51.6%; in the assay on M14 melanoma, 59.6%.
Take `COc1ccc(-c2csc(N(C(=O)N3CCN(c4cc5c(cc4F)c(=O)c(C(=O)O)cn5C4CC4)CC3)c3ccccc3)n2)cc1`: the growth in the assay on DU-145 prostate is 17.6%; with K-562 leukemia, 14%; in the assay with MALME-3M melanoma, 9.18% (active); in the assay on MDA-MB-231 breast, 28.3%; in the assay with RXF 393 renal, 35.8%; with SF-268 CNS, 22.9%. Moreover, the growth in the assay on SF-295 CNS is 3.69% (active); in the assay with SF-539 CNS, 9.1% (active); in the assay on UACC-257 melanoma, 12.4%; in the assay with M14 melanoma it was 26.6%.
As for `COc1ccc2c(O)c(/C=C3\N=Nc4ncccc43)oc2c1C[C@H]1CCNC[C@H]1F`, the growth with DU-145 prostate was 7.19% (active); in the assay with K-562 leukemia it was 1.73% (active); with MALME-3M melanoma it was -21.6% (active); in the assay on MDA-MB-231 breast, -6.95% (active); with RXF 393 renal, -44.4% (active); with SF-268 CNS, -5.68% (active). Besides, the growth with SF-295 CNS was 18.9%; with SF-539 CNS it was -29.9% (active); with UACC-257 melanoma, -6.32% (active); with M14 melanoma it was -40.9% (active).
Turning to `Clc1ccc(Sc2cnc(-c3ccccc3)o2)cc1`, the growth was 104% with DU-145 prostate; 98.2% in the assay on K-562 leukemia; 102% with MALME-3M melanoma; 97.2% in the assay with MDA-MB-231 breast; 115% in the assay on RXF 393 renal; 93.5% with SF-268 CNS. The growth in the assay on SF-295 CNS was 97.4%; in the assay on SF-539 CNS it was 96%; with UACC-257 melanoma, 93.6%; in the assay with M14 melanoma, 107%.
`Cc1ccc(Sc2oc(-c3ccc(C)cc3)nc2[P+](c2ccccc2)(c2ccccc2)c2ccccc2)cc1`: the growth with DU-145 prostate is 11.6%; in the assay on K-562 leukemia, 4.98% (active); in the assay on MALME-3M melanoma it was -41.1% (active); in the assay with MDA-MB-231 breast, -12.5% (active); in the assay with RXF 393 renal it was -18.8% (active); with SF-268 CNS, 10.9%. The growth with SF-295 CNS is 9.9% (active); in the assay with SF-539 CNS, -5.1% (active); in the assay on UACC-257 melanoma it was 0.818% (active); in the assay with M14 melanoma, 7.37% (active).
For `Brc1ccc2[nH]cc(-c3nonc3-c3c[nH]c4ccccc34)c2c1`, the growth with DU-145 prostate is 44.6%; with K-562 leukemia it was 10.4%; with MALME-3M melanoma, 56.8%; in the assay on MDA-MB-231 breast it was 11.6%; with RXF 393 renal, 77.6%; with SF-268 CNS it was 44.9%. For the same molecule, the growth with SF-295 CNS was 33.3%; in the assay on SF-539 CNS, 59.9%; in the assay with UACC-257 melanoma, 56.9%; in the assay on M14 melanoma, 24.7%.
`COc1ccc(-c2nnc(-c3ccc4c(c3)nc(-c3ccncc3)n4C3CCCCC3)o2)cc1`: the growth in the assay with DU-145 prostate is 68.5%; with K-562 leukemia, 43.3%; in the assay on MALME-3M melanoma, 82%; with MDA-MB-231 breast, 63.8%; with RXF 393 renal, 69.7%; in the assay with SF-268 CNS, 66.7%. Further, the growth in the assay with SF-295 CNS was 67.7%; with SF-539 CNS, 70.3%; in the assay on UACC-257 melanoma it was 77.6%; in the assay on M14 melanoma, 70.5%.
For `CC[C@]12C=CCN3CC[C@@]4(c5cc(NC(=O)CCC(=O)OCc6cn(Cc7ccc(F)cc7)nn6)c(OC)cc5N(C)[C@H]4[C@@](O)(C(=O)OC)[C@@H]1OC(C)=O)[C@@H]32`, the growth is 104% with DU-145 prostate; 99.8% in the assay on K-562 leukemia; 99.5% in the assay on MALME-3M melanoma; 98.9% with MDA-MB-231 breast; 103% in the assay on RXF 393 renal; 95.7% with SF-268 CNS. Further, the growth is 103% with SF-295 CNS, 96.9% with SF-539 CNS, 102% in the assay with UACC-257 melanoma and 103% with M14 melanoma.
For `N#Cc1c(NC(=O)c2ccccc2)sc2c1CCC(=O)C2`, the growth is 40.7% in the assay on DU-145 prostate; 4.06% (active) with K-562 leukemia; -12.9% (active) in the assay with MALME-3M melanoma; -11.3% (active) with MDA-MB-231 breast; -1.37% (active) with RXF 393 renal; 16% in the assay on SF-268 CNS. For the same molecule, the growth was 21.7% in the assay on SF-295 CNS, -28.4% (active) with SF-539 CNS, 2.08% (active) in the assay with UACC-257 melanoma and 14% in the assay on M14 melanoma.
In the case of `C=CCn1c(SCC(=O)Nc2ccc(C(=O)/C=C/c3cc4cc(OC)ccc4nc3Cl)cc2)nnc1-c1ccc(Br)cc1`, the growth in the assay with DU-145 prostate is 86.1%; in the assay with K-562 leukemia it was 46.3%; in the assay with MALME-3M melanoma, 92.5%; in the assay with MDA-MB-231 breast it was 80.5%; with RXF 393 renal it was 83.2%; with SF-268 CNS it was 76%. The growth in the assay with SF-295 CNS was 92.1%; with SF-539 CNS, 89.5%; in the assay on UACC-257 melanoma, 79.8%; in the assay on M14 melanoma, 90.1%.
